Data published in PubChem BioAssay (Tox21).
The source made the active and inactive calls. The call rests on the fitted dose curve; in most records, active means well fitted curve in the direction sought with a large enough effect in the repeat runs; inconclusive means weak or mixed curves; inactive means flat fitted curve, though single readings scatter.

Assay: qHTS assay to test for compound auto fluorescence at 535 nm (green) in HEK293 cells (AID 720680)
Conditions: green autofluorescence 485/535 nm; series mostly up to 91.3 µM
Excerpt: U.S. Tox21 Program National Center for Advancing Translational Sciences [NCATS] NIH Chemical Genomics Center [NCGC] U.S. Environmental Protection Agency [EPA] National Institutes of Environmental Health Sciences [NIEHS] National Toxicology Program [NTP] U.S. Food and Drug Administration [FDA] Tox21 Assay Overview: Compound auto fluorescence often interferes with screening of the compound library against various biological targets and signaling pathways. Some of these compounds may have fluorophoric properties. Such properties may interfere with the assay outputs resulting in false positives and/or negatives. To decrease such complications and ensure the compound activities are relevant in terms of biological response, the Tox21 10K compound library was screened for auto fluorescence. From the fluorophores used as reporter signals in our screening assays, the auto fluorescence equivalencies of compounds against three fluorophores have been evaluated: Triamterene, Fluorescein and Rose Bengal sodium for blue, green and red fluorescence, respectively. The fluorescence intensities were measured using Excitation/Emission wavelengths at 405/460nm, 485/535nm and 540/590nm for blue, green and red labels, respectively. This assay includes the green fluorescence data.
Tox21 Assay Protocol Summary: 2,000 HEK293 cells in 5 uL of culture medium containing 10% dialyzed FBS per well were dispensed into black wall/clear bottom 1536-well plates using a Multidrop Combi Dispenser (Thermo Scientific). The assay plates were incubated for 4-5 hr at 37C to allow cell attachment to the well bottom, followed by the transfer of 23 nL compound or DMSO vehicle by a pintool work station (Kalypsys, San Diego, CA). After the assay plates were incubated overnight at 37C and 5% CO2, fluorescence intensities in the assay plates were measured by an Envision (PerkinElmer, Shelton, CT) plate reader using three labels for measuring blue, green and red fluorescence at […] 460, 535 and 590nm respectively.

SMILES	outcome
CC(O)CCO (stereo not given)	inactive
CCCCN(CCCC)N=O	inactive
CC1(C)C(C=C(Cl)Cl)C1C(=O)OC(C#N)c1cccc(Oc2ccccc2)c1 (stereo not given)	inactive
c1ccc(-c2cccc(-c3ccccc3)c2)cc1	inactive
Cc1cc(C)cc(C)c1	inactive
CCN(CC)N=O	inactive
Cc1ccc(OP(=O)(Oc2ccc(C)cc2)Oc2ccc(C)cc2)cc1	inactive
Cc1cccc(N)c1N	inactive
Nc1ccc(Cl)c(Cl)c1	inactive
C#C[C@]1(O)CC[C@H]2[C@@H]3CCC4=CC(=O)CC[C@]4(C)[C@H]3CC[C@@]21C	inactive
Brc1ccc(Oc2cc(Br)c(Br)cc2Br)c(Br)c1	inactive
C#CCOS(=O)OC1CCCCC1Oc1ccc(C(C)(C)C)cc1 (stereo not given)	inactive
C[C@]12CCC(=O)C[C@@H]1CC[C@@H]1[C@@H]2CC[C@]2(C)[C@@H](O)CC[C@@H]12	inactive
CC(C)NC(C)C	inactive
CCOc1cc(Oc2ccc(C(F)(F)F)cc2Cl)ccc1[N+](=O)[O-]	inactive
COP(=S)(OC)Oc1cc(Cl)c(Cl)cc1Cl	inactive
CN(C)c1ccc(C(=O)c2ccc(N(C)C)cc2)cc1	inactive
O=P(Oc1ccccc1)(Oc1ccccc1)Oc1ccccc1	inactive
CC(C)N(C(=O)SCC(Cl)=C(Cl)Cl)C(C)C	inactive
CCCCNC(=O)n1c(NC(=O)OC)nc2ccccc21	inactive

SMILES	outcome
C=C(C)C(=O)OCC1CO1 (stereo not given)	inactive
Oc1cc(Cl)c(Cl)cc1Cl	inactive
O=C(CCl)c1ccccc1	inactive
COP(=S)(OC)Oc1ccc([N+](=O)[O-])cc1	inactive
Nn1cnnc1	inactive
CCC(C)(C)c1ccc(O)cc1	inactive
Nc1c(Cl)cc([N+](=O)[O-])cc1Cl	inactive
CCCCCCCCCCCOC(=O)c1ccccc1C(=O)OCCCCCCCCCCC	inactive
Nc1ccc(Cl)cc1N	inactive
CNC(=O)Oc1cccc2c1OC(C)(C)O2	inactive
COC(=O)c1sccc1S(=O)(=O)NC(=O)Nc1nc(C)nc(OC)n1	inactive
c1cc(OCC2CO2)ccc1Cc1ccc(OCC2CO2)cc1 (stereo not given)	inactive
Oc1ccc(-c2ccccc2)cc1	inactive
N#CC(Br)Br	inactive
C=CC(=O)OCCO	inactive
ClC1C(Cl)C(Cl)C(Cl)C(Cl)C1Cl (stereo not given)	inactive
c1ccc(P(c2ccccc2)c2ccccc2)cc1	inactive
CCC(C)c1ccc(O)cc1 (stereo not given)	inactive
CCCCOCCOP(=O)(OCCOCCCC)OCCOCCCC	inactive
CCN(N=O)C(N)=O	inactive
